The results in this text go back to PubChem BioAssay (Tox21).

Where “and” joins values, the source holds several entries; their conditions need not be identical. Equal entries are not always repeated. Inconclusive results are not listed. The source holds several records for some structures; these can differ, active in one and inactive in another. Calls of active or inactive are those of the source. Calls come from the whole dose curve; as a rule, active = well fitted inhibition curve with a large enough effect in the repeat runs; inconclusive = weak or mixed curves; inactive = no such curve, though single readings can be large or run the other way.
% is set by controls: 0 for no effect and ±100 for the full control effect; potency is the fitted concentration of half-maximal effect.
Note: nearly all actives have a fitted effect of over 50% in size.

Chain of Cytochrome P450 2C9 (Homo sapiens) (P11712 whole entry, looked up): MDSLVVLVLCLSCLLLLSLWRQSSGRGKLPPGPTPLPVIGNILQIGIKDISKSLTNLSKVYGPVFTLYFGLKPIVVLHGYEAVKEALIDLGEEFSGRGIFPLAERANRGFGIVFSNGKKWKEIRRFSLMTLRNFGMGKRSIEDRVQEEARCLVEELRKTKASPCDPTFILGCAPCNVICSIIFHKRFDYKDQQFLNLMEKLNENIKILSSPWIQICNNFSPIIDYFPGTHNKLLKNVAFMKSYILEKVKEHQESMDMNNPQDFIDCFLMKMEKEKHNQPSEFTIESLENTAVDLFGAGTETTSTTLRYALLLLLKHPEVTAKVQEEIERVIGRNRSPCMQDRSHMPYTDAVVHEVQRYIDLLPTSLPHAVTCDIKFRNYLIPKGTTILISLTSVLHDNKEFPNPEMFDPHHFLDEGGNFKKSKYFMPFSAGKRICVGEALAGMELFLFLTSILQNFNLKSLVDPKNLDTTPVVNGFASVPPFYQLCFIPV
Chain of Cytochrome P450 1A2 (Homo sapiens) (P05177 whole entry, looked up): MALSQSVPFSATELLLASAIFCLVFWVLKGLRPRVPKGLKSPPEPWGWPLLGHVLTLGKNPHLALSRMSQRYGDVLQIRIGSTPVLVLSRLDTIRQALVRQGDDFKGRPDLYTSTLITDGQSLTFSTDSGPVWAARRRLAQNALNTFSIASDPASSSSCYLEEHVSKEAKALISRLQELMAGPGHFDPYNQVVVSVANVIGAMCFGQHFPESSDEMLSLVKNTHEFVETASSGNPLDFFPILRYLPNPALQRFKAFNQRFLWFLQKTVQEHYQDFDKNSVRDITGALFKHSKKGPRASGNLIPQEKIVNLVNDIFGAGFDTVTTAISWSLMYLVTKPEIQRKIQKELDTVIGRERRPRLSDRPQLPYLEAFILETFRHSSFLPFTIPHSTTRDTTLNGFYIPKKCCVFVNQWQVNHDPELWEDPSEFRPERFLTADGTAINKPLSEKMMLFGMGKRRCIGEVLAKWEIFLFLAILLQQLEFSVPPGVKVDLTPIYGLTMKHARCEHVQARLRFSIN

The target of the first assay is Cytochrome P450 2C9 (Homo sapiens) (UniProt P11712). Kind of assay: Cytochrome P450 Family 2 Subfamily C Member 9 (CYP2C9) small molecule antagonists: luciferase reporter qHTS assay (AID 1671198). The settings on record: P450-Glo CYP2C9 enzyme assay, luciferin luminescence; series mostly up to 115 µM; activity change, negative = inhibition: at the top concentration. The method, boiled down:
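CYP2C9 activity was measured with a P450-Glo proluciferin substrate. Enzyme–substrate mix was held with compound for 10 min at room temperature, then NADPH regeneration solution was added for 1 h at 37C. Luciferin product was read as luminescence.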
For orientation: A reporter such as luciferase makes a cellular process visible.
Regarding `CN(C)CCC(c1ccccc1)c1ccccn1` (configuration not stated), the Potency entry was “inactive”.
Same read-out and setting: the entry for `O=c1[nH]c(=O)n([C@H]2C[C@H](O)[C@@H](CO)O2)cc1Br` is “inactive”.
Still for that read-out and setting: for `OCCOCCOCCO` the value was “inactive”.
For `CC(=O)OCC(=O)[C@@]12N=C(C)O[C@@H]1C[C@H]1[C@@H]3CCC4=CC(=O)C=C[C@]4(C)[C@H]3[C@@H](O)C[C@@]12C`, the “activity change, negative = inhibition” value was -19.6% [at 53 µM] (inactive).
For the compound `O=C(O)c1ccc2c(c1)C(=O)OC2=O`, the Potency entry is “inactive”.
On the same count and under the same terms, the entry for `OC[C@H]1O[C@@](CO)(O[C@H]2O[C@H](CO)[C@@H](O)[C@H](O)[C@H]2O)[C@@H](O)[C@@H]1O` is “inactive”.
`Cc1ccc(N(C)C)cc1`: the “activity change, negative = inhibition” value is -14.3% (inactive).
Consider `O=C(OCCOCCOC(=O)c1ccccc1)c1ccccc1`, for which the Potency is 8.91 µM (active) and 14.2 µM (active).
In the case of `O=C(Oc1ccccc1)c1ccccc1`, the “activity change, negative = inhibition” value is -5.67% (inactive).
Regarding `CC(C)(N)CO`, the Potency result was “inactive”.
Regarding `CCCC(C)=O`, the “activity change, negative = inhibition” value was -9.19% (inactive).
Consider `CCCCC(CC)COC(=O)CCCCC(=O)OCC(CC)CCCC` (configuration not stated), for which the Potency is 28.3 µM (active).
For the compound `CCCCCC/C(C=O)=C\c1ccccc1`, the Potency is 35.6 µM (active).
Consider `Cc1ccc(S(N)(=O)=O)cc1`, for which the “activity change, negative = inhibition” value is 1.7% (inactive).
Turning to `FC(F)(F)c1ccc(Cl)c(Cl)c1`, the Potency entry was “inactive”.
Same read-out and setting: the entry for `C[Si](O[Si](C)(C)C)O[Si](C)(C)C` is “inactive”; for `C=C(C)C(=O)Nc1ccc(Cl)c(Cl)c1` it is 36 µM (active) and 63 µM (active); for `CCCCC(CC)COC(=O)CS` (configuration not stated) it is 64.1 µM (active) and 71 µM (active).
On the same count and under the same terms, for `COS(C)(=O)=O` the value was “inactive”; for `CC(c1cc2ccccc2s1)N(O)C(N)=O` (configuration not stated), 71 µM (active).
Turning to `Cc1cc(C)c(C)cc1C`, the Potency entry is “inactive”.
The same measure, in the same setting: for `CCCCOC(=O)COc1ccc(Cl)cc1Cl` the value was 36 µM (active) and 35.6 µM (active); for `Oc1cccc2ccccc12`, 36.5 µM (active) and 35.6 µM (active).
Same read-out and setting: for `CC1CCC2CC1C2(C)C` (configuration not stated) the value was “inactive”; for `CCCCCOC(C)=O`, 10 µM (active); for `CCCCCC(N)=O`, “inactive”.
On the same count and under the same terms, for `C=CCOC(=O)c1ccccc1C(=O)OCC=C` the value was 3.93 µM (active) and 5.64 µM (active); for `OCC(CO)(CBr)CBr`, “inactive”.
For `O=c1[nH]c(=O)n([C@H]2CCCO2)cc1F`, the Potency entry was “inactive”.
On the same count and under the same terms, for `CCCCN(CCCC)CCCC` the value was 89.4 µM (active).
Regarding `C=CCNC(N)=S`, the “activity change, negative = inhibition” value is -0.28% [at 53 µM] (inactive).
`COc1cc(Cc2cnc(N)nc2N)cc(OC)c1OC`: the “activity change, negative = inhibition” value was -8.46% [at 53 µM] (inactive).
On to `O=C1CCC(N2C(=O)c3ccccc3C2=O)C(=O)N1` (configuration not stated), for which the “activity change, negative = inhibition” value is -9.03% [at 53 µM] (inactive).
Regarding `C=C(C)C(=O)OCCOCCOCCOC(=O)C(=C)C`, the Potency is 40 µM (active).
As to `CCC(O)OCCCOC` (configuration not stated), the “activity change, negative = inhibition” value is -11.4% (inactive).
Consider `CN(C)CCCN`, for which the Potency entry was “inactive”.
On to `CCc1cccc(C)c1N`, for which the “activity change, negative = inhibition” value is -2.93% (inactive).

Another assay has as its target Cytochrome P450 1A2 (Homo sapiens) (UniProt P05177). As to the kind of experiment: Cytochrome P450 Family 1 Subfamily A Member 2 (CYP1A2) small molecule antagonists: luciferase reporter qHTS assay (AID 1671199). The following applies: P450-Glo CYP1A2 enzyme, luciferin luminescence, 1 h; series mostly up to 115 µM; activity change, negative = inhibition: at the top concentration. The method, boiled down:
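P450-Glo CYP1A2, 1536-well qHTS: enzyme/proluciferin substrate + cpd (DMSO), 10 min RT; NADPH regen, 1 h RT; detection reagent, 20 min; luminescence, RLU.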
As for `CN(C)CCC(c1ccccc1)c1ccccn1` (configuration not stated), the Potency was 40 µM (active) and inactive.
On the same count and under the same terms, the figure for `O=c1[nH]c(=O)n([C@H]2C[C@H](O)[C@@H](CO)O2)cc1Br` is 40.6 µM (active) and inactive.
With `OCCOCCOCCO`, the “activity change, negative = inhibition” value was -11.8% (inactive).
In the case of `CC(=O)OCC(=O)[C@@]12N=C(C)O[C@@H]1C[C@H]1[C@@H]3CCC4=CC(=O)C=C[C@]4(C)[C@H]3[C@@H](O)C[C@@]12C`, the Potency entry was “inactive and 17.4 µM (active)”.
The same measure, in the same setting: the entry for `O=C(O)c1ccc2c(c1)C(=O)OC2=O` is “inactive”.
Turning to `OC[C@H]1O[C@@](CO)(O[C@H]2O[C@H](CO)[C@@H](O)[C@H](O)[C@H]2O)[C@@H](O)[C@@H]1O`, the “activity change, negative = inhibition” value was -11.7% (inactive).
Same read-out and setting: the figure for `Cc1ccc(N(C)C)cc1` is -17.3% (inactive).
Turning to `O=C(OCCOCCOC(=O)c1ccccc1)c1ccccc1`, the Potency is 5.01 µM (active) and 8.94 µM (active).
Consider `O=C(Oc1ccccc1)c1ccccc1`, for which the Potency was 31.7 µM (active).
Same read-out and setting: for `CC(C)(N)CO` the value was “inactive”.
Still for that read-out and setting: the entry for `CCCC(C)=O` is “inactive”.
On the same count and under the same terms, for `CCCCC(CC)COC(=O)CCCCC(=O)OCC(CC)CCCC` (configuration not stated) the value was “inactive and 35.6 µM (active)”.
As to `CCCCCC/C(C=O)=C\c1ccccc1`, the Potency is 22.7 µM (active) and 8.94 µM (active).
Regarding `Cc1ccc(S(N)(=O)=O)cc1`, the “activity change, negative = inhibition” value was -24.4% (inactive).
For `C[Si](O[Si](C)(C)C)O[Si](C)(C)C`, the Potency result is “inactive”.
Still for that read-out and setting: the figure for `C=C(C)C(=O)Nc1ccc(Cl)c(Cl)c1` is 2.86 µM (active) and 5 µM (active).
The same measure, in the same setting: the figure for `CCCCC(CC)COC(=O)CS` (configuration not stated) is 64.1 µM (active) and inactive.
With `COS(C)(=O)=O`, the “activity change, negative = inhibition” value was -9.15% (inactive).
Take `CC(c1cc2ccccc2s1)N(O)C(N)=O` (configuration not stated): the Potency is 8.94 µM (active) and 11.5 µM (active).
Same read-out and setting: for `Cc1cc(C)c(C)cc1C` the value was “inactive”.
Consider `CCCCOC(=O)COc1ccc(Cl)cc1Cl`, for which the Potency was 40.4 µM (active) and 39.9 µM (active).
Same read-out and setting: the entry for `CC1CCC2CC1C2(C)C` (configuration not stated) is “inactive”; for `CCCCCOC(C)=O` it is “inactive”.
Take `CCCCCC(N)=O`: the “activity change, negative = inhibition” value was -2.77% [at 53 µM] (inactive).
As to `C=CCOC(=O)c1ccccc1C(=O)OCC=C`, the Potency was 2.48 µM (active) and 3.56 µM (active).
Consider `OCC(CO)(CBr)CBr`, for which the Potency is 40.4 µM (active) and inactive.
Still for that read-out and setting: for `O=c1[nH]c(=O)n([C@H]2CCCO2)cc1F` the value was “inactive”.
In the case of `CCCCN(CCCC)CCCC`, the Potency is 35.5 µM (active) and inactive.
Turning to `C=CCNC(N)=S`, the “activity change, negative = inhibition” value is -16.2% [at 53 µM] (inactive).
`COc1cc(Cc2cnc(N)nc2N)cc(OC)c1OC`: the Potency is 35.5 µM (active) and inactive.
For the compound `O=C1CCC(N2C(=O)c3ccccc3C2=O)C(=O)N1` (configuration not stated), the Potency result was “inactive”.
Turning to `C=C(C)C(=O)OCCOCCOCCOC(=O)C(=C)C`, the Potency is 40 µM (active) and 28.3 µM (active).
Same read-out and setting: for `CCC(O)OCCCOC` (configuration not stated) the value was “inactive”.
The same measure, in the same setting: the entry for `CN(C)CCCN` is “inactive”; for `CCc1cccc(C)c1N` it is 39.9 µM (active).
